Test results: PubChem BioAssay AID720514 (Broad Institute, 2013)
Hit rate of the full screen: of about 2,100 compounds, about 300 (14%) were called active. Inconclusive results (about 2%) are left out.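 Rule for the calls: active = every replicate test run called active, with the signal falling and half-maximal concentration within twice the top valid dose; inconclusive = the replicate test runs disagree in their calls; inactive = every test run inactive, including effects in the opposite direction.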 Only a sample is shown. Potency and affinity values are given separately.

experiment: reduced cellular PGC1a acetyl-lysine signal – cell-based, cherry-picked samples, dose response (AID 720514); conditions: U2OS PGC1a acetylation, AlphaLISA, overnight; series mostly up to 19.5 µM;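 note: actives lower the acetylation signal so they count as inhibitors of PGC1a acetylation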

outcome, inactive:
COc1ccc(C)cc1NS(=O)(=O)c1ccc(NC(=O)CN(c2cc([N+](=O)[O-])ccc2C)S(C)(=O)=O)cc1
CCOC(=O)CCc1c(C)c2ccc(O)cc2oc1=O
OCc1ccc2c(c1)c(-c1ccc3c(c1)OCCO3)c(-c1ccccc1)n2-c1ccccc1
CCCCCOC(=O)Cc1c(O)c2ccccc2n(C)c1=O
CC(OC(=O)C1CCCC1)C(=O)Nc1ccc(C(N)=O)cc1 (stereo not drawn)
CCCCN(CC)CCCNC(=O)c1cc2c(=O)n(CC)c3ccccc3c2s1
C[C@@H]1CN([C@@H](C)CO)C(=O)c2cc(/C=C/c3ccccc3)cnc2O[C@@H]1CN(C)Cc1cccnc1
C[C@@H]1CN([C@@H](C)CO)C(=O)CCCn2nncc2CO[C@H]1CN(C)CC1CCCCC1
CC(C)CC#Cc1ccc2c(c1)O[C@H](CN(C)Cc1ccccc1)[C@H](C)CN([C@@H](C)CO)S2(=O)=O
C[C@H](CO)N1C[C@H](C)[C@@H](CN(C)Cc2ccc3c(c2)OCO3)Oc2cc(Br)ccc2S1(=O)=O
COc1ccccc1/C=C1\SC(=S)N(CCC(=O)NCCCn2ccnc2)C1=O
COc1cccc(NC(=O)N(C)C[C@H]2OCc3ccccc3-c3c(n(C)c4ccccc34)C(=O)N([C@@H](C)CO)C[C@@H]2C)c1
C[C@@H]1CN([C@@H](C)CO)C(=O)c2c(c3ccccc3n2C)-c2ccccc2CO[C@@H]1CN(C)C(=O)c1cc(Cl)cc(Cl)c1
C[C@H]1CN([C@@H](C)CO)S(=O)(=O)c2ccc(C#CCN(C)C)cc2O[C@@H]1CN(C)Cc1ccc2c(c1)OCO2
C[C@H](CO)N1C[C@H](C)[C@@H](CN(C)CC2CCCCC2)Oc2c(NC(=O)c3nc4ccccc4s3)cccc2C1=O
C[C@H](CO)N1C[C@H](C)[C@H](CN(C)Cc2ccc(C(=O)Nc3ccccc3N)cc2)Oc2c(NC(=O)c3ccncc3)cccc2C1=O
Nc1c(C(=O)c2ccccc2)sc2nsc(SCCN3CCCC3)c12
COc1ccc(S(=O)(=O)Nc2ccc3c(c2)C(=O)N([C@H](C)CO)C[C@H](C)[C@H](CN(C)S(=O)(=O)c2cn(C)cn2)OCCCC[C@@H](C)O3)cc1
COC(=O)C(Nc1ccccc1Cl)(c1cc(C)c(O)c(C)c1)C(F)(F)F (stereo not drawn)
CC(C)(C)c1ccc(C(=O)c2c[nH]c(C(=O)NCc3cccnc3)c2)cc1
CCN(CC)CCCn1c(=S)[nH]c2cc(Cl)ccc2c1=O
N#Cc1ccc(C(=O)CSc2nnc(-c3ccc(C(F)(F)F)cn3)s2)cc1
O=C(CSc1nc2ccccc2c(=O)n1CC1CCCO1)N1CCN(c2ccccc2)CC1 (stereo not drawn)
Cn1cc(-c2ccc(C(=O)NCc3cccc(Cl)c3)c3occc23)cn1
Cc1ccc2[nH]cc(C(=O)CN3CCN(c4ccccc4F)CC3)c2c1
COc1ccc(NC(=O)N2CCN(c3ccc([N+](=O)[O-])cc3)CC2)cc1
O=C(Nc1ccc(OCC(=O)N2CCC(Cc3ccccc3)CC2)cc1)c1ccco1
COc1ccc(C2C(C(=O)Nc3ccccc3)=C(C)Nc3nc(CCCO)nn32)cc1 (stereo not drawn)
CC1=CC(C)(C)N2C(=O)C3(SCC(=O)N3c3ccc(F)cc3)c3cc(C)cc1c32 (stereo not drawn)
NC(=O)Cn1cc(C(=O)c2cccs2)c2ccccc21
C[C@@H]1CN([C@@H](C)CO)C(=O)c2c(c3ccccc3n2C)-c2ccccc2CO[C@@H]1CN(C)C(=O)c1ccc(F)cc1
O=S(=O)(NCc1ccccc1Br)c1ccccc1Br
COCCN(C)Cc1nc(C(c2ccccc2)c2ccccc2)no1
Cc1cc(C(F)(F)F)n(-c2nc(C(=O)NNS(=O)(=O)c3ccccc3[N+](=O)[O-])cs2)n1
O=C(NCCC1=CCCCC1)c1coc(=O)c(Br)c1
O=C(NCc1cccnc1)c1ccc(NC(=O)c2cccc([N+](=O)[O-])c2)cc1
COc1cc(/C=C2\SC(=O)NC2=O)ccc1Oc1ccc([N+](=O)[O-])cn1
COc1ccc(CN2CCn3ncc(C(=O)Nc4ccccc4)c3C2=O)cc1
COc1ccc(C#Cc2c(-c3ccccc3)n(-c3ccccc3)c3ccc(CO)cc23)cc1
CC12CCC(C1)C(C)(C)C2NS(=O)(=O)c1ccc(F)cc1 (stereo not drawn)
COc1ccc(NC(=O)c2sccc2SCc2cccc(C(F)(F)F)c2)cc1
O=C(Cn1c(CN2CCCCC2)nc2ccccc2c1=O)Nc1ccccc1
COc1ccc(Cn2nnnc2C(C(C)C)N(Cc2ccco2)Cc2cccs2)cc1 (stereo not drawn)
COc1ccc(S(=O)(=O)N(C)CC(=O)Nc2cccc(C(C)=O)c2)cc1Cl
COc1cccc(C(=O)/C=C/c2ccc(OCC#N)c(OC)c2)c1
COc1ccc(S(=O)(=O)NNC(=O)c2csc(-n3nc(C)cc3C(F)(F)F)n2)cc1
COc1ccc(Nc2nnc(-c3ccc(C(=O)NCCO)cc3)c3ccccc23)cc1
Cn1ncc(Cl)c1C(=O)Nc1sc2c(c1C(N)=O)CCC2
N#Cc1cccc(C(c2nnnn2C2CCCC2)N2CCCCCC2)c1 (stereo not drawn)
Cc1c(C(=O)N2CCN(c3ccccn3)CC2)sc2ncnc(N3CCN(c4ccccc4)CC3)c12
COc1cc(NC(=O)c2cccs2)c(OC)cc1NC(=O)CCC(=O)Nc1ccc2ncccc2c1
Cc1ccc(CC(=O)N2CCN(c3ccc([N+](=O)[O-])cc3)CC2)cc1
O=C(Nc1ccc(F)cc1F)N1CCCN(c2ccc([N+](=O)[O-])cn2)CC1
CS(=O)(=O)N(CC(=O)N1CCN(c2ccccc2)CC1)c1cccc(Br)c1
O=C(COc1ccc(Cl)cc1)NCCCNC(=O)c1cccnc1
Cc1ccc(OCC(=O)NCCCNC(=O)c2cccnc2)cc1C
Cc1cc2oc(=O)cc(CN3CCC(C)CC3)c2cc1C
O=C(CN1CCC(n2nnc3ccccc32)CC1)NCc1cccs1
C=CCNC(=O)c1ccc(CN2CCC(Cc3ccccc3)CC2)cc1
Cc1cc(C(=O)NNS(=O)(=O)c2ccc(F)cc2)nn1C(C)(C)C
COc1cc(CN2[C@@H]3CNC[C@H]2C3c2ccc(-c3ccccc3)cc2)cc(OC)c1 (stereo partly drawn)
COc1ccc(CCCNC(=O)C2(C)Cc3c(-c4ccc5c(c4)OCO5)ccnc3O2)cc1 (stereo not drawn)
CCOc1ccc(NC2c3ccccc3C(=O)N2Cc2ccc3c(c2)OCO3)cc1 (stereo not drawn)
O=C(c1ccccc1Nc1ccc(SC(F)F)cc1)N1CCCCCC1
Cc1cccc(Nc2nnc(-c3ccc(C(=O)N4C[C@H]5C[C@H](C4)c4cccc(=O)n4C5)cc3)c3ccccc23)c1
COC(=O)[C@H](Cc1ccccc1)N(C)S(=O)(=O)c1cccc(S(=O)(=O)N(C)[C@@H](Cc2ccccc2)C(=O)OC)c1
Cc1csc(NC(=O)NC2(C(F)(F)F)Oc3ccccc3O2)n1
O=C(Nc1cccc(C(F)(F)F)c1)c1sc(Cl)nc1C(F)(F)F
Cc1cccc(C)c1OC1(c2ccccc2)OC(=O)c2ccccc21 (stereo not drawn)
O=C(CCn1nnc2ccccc21)Nc1nnc(Cc2ccccc2)s1
O=S(=O)(NC12CC3CC(CC(C3)C1)C2)c1ccc(F)cc1
O=C(CSc1nnc(Cn2cnc3ccccc32)o1)c1ccccc1
CCOc1ccc(-c2nnn(CC#N)n2)cc1OC
Cc1cc(C)c2oc(C(=O)N(Cc3ccccc3)c3ccccn3)cc(=O)c2c1
Cc1ccc(NC(=O)CN(C)S(=O)(=O)c2cccs2)c(Br)c1
N#C/C(=C(/O)c1ccco1)c1nc2ccccc2[nH]1
COc1ccc(-c2c(-c3cc(OC)cc(OC)c3)n(C)c3ccc(-c4cnc(N)nc4)cc23)cc1
Cc1cc(S(=O)(=O)c2ccc([N+](=O)[O-])cn2)ccc1Br
O=C(NCCC1CCCCN1S(=O)(=O)c1cccs1)C(=O)Nc1ccc(F)cc1F (stereo not drawn)
O=C(Cc1ccccn1)NCC[C@@H]1CC[C@H](NC(=O)Nc2ccc(C(F)(F)F)cc2)[C@H](CO)O1
O=C(Cc1ccccn1)NCC[C@H]1CC[C@H](NC(=O)Nc2ccc(C(F)(F)F)cc2)[C@H](CO)O1
CCOC(=O)C(Cc1ccc(NC(=O)/C(=C\c2ccccc2)NC(=O)c2ccccc2)cc1)N1C(=O)c2ccccc2C1=O (stereo not drawn)
O=C(NCc1cccs1)C1Cc2c(-c3ccc(Cl)cc3)ccnc2O1 (stereo not drawn)
C[n+]1c2n(c3ccccc31)N=C(c1cc(C(C)(C)C)c(O)c(C(C)(C)C)c1)CS2
COc1ccc([N+](=O)[O-])cc1NCc1ccccc1
Cc1cc(C)c2c(-n3cccc3)c(C(=O)NNS(=O)(=O)c3ccc(F)cc3)sc2n1
CCOC(=O)C1=CC[C@@H](c2ccccc2)N(S(=O)(=O)c2ccc(C)cc2)[C@H]1c1ccc(CC)cc1
CCN(CC)c1ccc(NC(=O)c2cc(OC)cc(OC)c2)c(C)c1
CCOC(=O)c1ccc(NC(=O)N2CCc3ccccc3C2)cc1
CC1(Cc2ccc(Cl)cc2)C(=O)Nc2c(Cl)ccc(Cl)c21 (stereo not drawn)
Cc1ccc(OCC(=O)N2CC(C)OC(C)C2)c([N+](=O)[O-])n1 (stereo not drawn)
CCOC(=O)C(C)n1cnc2c(nnn2-c2ccc(C)cc2)c1=O (stereo not drawn)
COc1ccc2nc3c(cc2c1)c(NC(=O)c1cccs1)nn3CC(C)C
